# Assay results reported in the supplement of paper PMC10105736.
# Unmarked numbers belong to inactive results.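 How the source made its calls: active = MAPPIT score above the 99th percentile of random reference set scores in the same batch; inactive = at or below it.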
# B1: cactin (protein)
# chain: MPKEKSKHRHRSRSRERRDHRSPDPRSSRNRDRDREREREKDRDHRDHRDKERDQRREREKDKSRDKKREHKSRRRRSSSSSSSPSSSTSSSVPGAPRSPLVKSPMKLLQTLEARRLVEQKDRQRKKEELKAHETPEEKRARRLREKQAKEQRRRERMGWDNEYQTYSNEDNPFGDSNLTSTFHWGKKLEVEGLSNLSTKTVEVLSLQKQLENRRELEKVKKRRQERELERQVREDDLMMQQRAKEAVQFREWQRQEDQFHLEQARLRSEIRIRDGRAKPIDLLAQYVAAGNEPLEECLEMQMHEPYVLLNGLPVEELEDLLVDIKVYEELEQGKHIDFWNDMITIVQDELQRQQKLEAENSSLNQRRDGIHQAVVKDVADIFRGKNAQQLEEMRHRIEAKISGRADGVDISYWESLLSQLKAHMARARLRDRHQALLREKLSLLKRENDNETLQEKVAPQVKEEEMETQDAEDPEVEEGSPEDEEDPLNELRKTVRLYQAGNYSPRYIREEDFTGRRAQNEDVDEPEAEGLLYEEEDDERRTQRQRLLILHPERVDNNQLTPQELRMRNEAKQGMQGDEAEFSVETTLDAVPQLATDKYRPRKPRYFNRVHTGFEWNKYNQTHYDMDNPPPKIVQGYKFNIFYPDLMDKSQTPQYFLTPCADNGDFAVLRFHTGPPYEDIAFKIVNREWEFSYKRGFRCQFHNNIFQLWFHFKRYRYRR
# B2: GstD1 (protein)
# chain: MVDFYYLPGSSPCRSVIMTAKAVGVELNKKLLNLQAGEHLKPEFLKINPQHTIPTLVDNGFALWESRAIQVYLVEKYGKTDSLYPKCPKKRAVINQRLYFDMGTLYQSFANYYYPQVFAKAPADPEAFKKIEAAFEFLNTFLEGQDYAAGDSLTVADIALVATVSTFEVAKFEISKYANVNRWYENAKKVTPGWEENWAGCLEFKKYFE
# B3: Gnpnat (protein)
# chain: MVQLTEETYLYDPNLLLKLDFHRSPANFKPFISAANPGEPWMKVRPLKDTDYDRGFLQLLSQLTHVGNVNRTQFLTRFSQMKASGDYFVTVIEDTRKNEIIGAASLVIERKFIHNCAVRGRLEDVVVNDTYRGKQLGKLIVVTVSLLAEELGCYKMSLDCKDKLIKFYESLGYVAIPGNSNSMTIRYDEGPTLKRNATSAGSSGTVGDSCQTVSLDFAS
# B4: cora (protein)
# chain: MPAEIKPSAPAEPETPTKSKPKSSSSSHGKPALARVTLLDGSLLDVSIDRKAIGRDVINSICAGLNLIEKDYFGLTYETPTDPRTWLDLEKPVSKFFRTDTWPLTFAVKFYPPEPSQLKEDITRYHLCLQVRNDILEGRLPCTFVTHALLGSYLVQSEMGDYDAEEMPTRAYLKDFKIAPNQTAELEDKVMDLHKTHKGQSPAEAELHYLENAKKLAMYGVDLHPAKDSEGVDIMLGVCASGLLVYRDKLRINRFAWPKILKISYKRHHFYIKIRPGEFEQYESTIGFKLANHRAAKKLWKSCVEHHTFFRLMTPEPVSKSKMFPVFGSTYRYKGRTQAESTNTPVDRTPPKFNRTLSGARLTSRSMDALALAEKEKVARKSSTLDHRGDRNADGDAHSRSPIKNKKEKDADKEAKLREKKQKEKEEKERKEREKRELEEKKKAEKAAKAALAAGAAAGAAVNGNDELNDSNKSDKSSGRRGVGIFSSGRKSKSGSPSKDGKDKSGKDKDKEVGRLGLVVTSGLGDNQQDQNLDEAARNAAKNRGSTTPGVTRQYEYAVDNDGNTSPTRKSYTPGGFRYDQDPNSRKSGADGQEQLSPTSQQKKIGLAFNYAPGNENALKETAEKLKAGQLSPRTQDKLNRGQLSPKSRAKLLQDPLLSPTTRAKLQGSAVDAAAVPLSDSQKRSYSPTKGPQGYSSGAPGSYKPISDPTADFLESQRYNKEPGYVGPSKADVAAGLAGAAGSKKPGSPTKTGKGAPGAAAAAAAGAAGAAAAAAKPKKRRVKIMVITSKFDPSTKRIDAENGSIEHSTGILDPATGLIDTKYGVIDPKKGTLEALNTKTGKKEVFQGDVDGKTGNLHLVSGVADPKTGRLDDTLGQIVCITPQDNPVVELTVITSRIDPATGKIDTVNGDVERSLGVLNLDTGLLDTKYGEINTRTGELKAIDPKSGKIVVSKNVKVDPGTGQITILGIVDPKTNKIDPNQGRLIEVGQQIDPIVEVTSLAGKFDSKRNIIDPKTAQVETSGGQFDPKAGKIDTKYGQIDLVKHTITFNDPKSGKTVTRDIKIEPTTGQIVLKNQVNPKNNKPDKDYARIISLRIVQQRVDPATKAPITEVSASKDKDIVVDPKSNQIWVPTGATDPATKEQQYISSSVDPKTGYVITIYGYLDPKTNEIKKQTKLDPNTIKIEPTSGKIYTATGEVDQATGEPLYAATQVDPESGEVYTKLARVDPKTGKIVIVRILLISKTDERGRPEEIDPSTCEIDPVSGRVLKFFNKTVYVYNMIDPVTGEIVQVDPNDPRFAGARTTVTHTMTLTGEIDPVTGRIKSEYGDIDPNTGDIDPATAVTDPVTGKLILNYAQIDPSHFGKQAQVQTTTETVPITRQQFFDGVKHISKGALRRDSEGSSDDDMTAQYGADQVNEILIGSPAGQAGGKLGKPVSTPTVVKTTTKQVLTKNIDGVTHNVEEEVRNLGTGEVTYSTQEHKADATPTDLSGAYVTATAVTTRTATTHEDLGKNAKTEQLEEKTVATTRTHDPNKQQQRVVTQEVKTTATVTSGDQYQRRDSVSSTSSGDSGTPIDGPYDGASVVRTDNQKSPLFTTSATTGPHVESTRVVLGEDTPGFSGHGEIISTQTVSSKTRTVETITYKTERDGIVETRVEQKITIQSDGDPIDHDKALAEAIQEATAMNPDMTVEKIEIQQQTQ
# Assays:
# Test in all cases: MAPPIT interaction score (arbitrary units); higher = stronger binary interaction signal, active = hit call of the paper
# Gs1 = conditions: pair source set: RRS
# GstD8 = conditions: MAPPIT configuration: N-N; pair source set: screen_1
# Gnpnat = conditions: MAPPIT configuration: N-N; pair source set: screen_1
# Jhbp2 = conditions: pair source set: RRS
# GluRIIC = conditions: MAPPIT configuration: N-N; pair source set: Lit-BS-16
# 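Further: HEK293T cells with Epo stimulation, STAT-responsive firefly luciferase reporter, fold induction versus unstimulated cells divided by the larger fold induction of two negative controls lacking either bait or prey.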
binder,measurement,setting,value
B1,MAPPIT interaction score,Gs1; MAPPIT configuration: N-C,0.448
same,MAPPIT interaction score,Gs1; MAPPIT configuration: N-N,0.325
B2,MAPPIT interaction score,GstD8,5.85 (active)
B3,MAPPIT interaction score,Gnpnat,5.14 (active)
same,MAPPIT interaction score,Jhbp2; MAPPIT configuration: N-C,-0.259
same,MAPPIT interaction score,Jhbp2; MAPPIT configuration: N-N,0.242
B4,MAPPIT interaction score,GluRIIC,-0.379
